Among the test systems are T-47D breast; BT-549 breast; MDA-MB-435 melanoma; SW-620 colon; MCF7 breast; HCT-116 colon; HCC-2998 colon; KM12 colon; MDA-MB-468 breast.
Assay in all cases: NCI-60 one-dose screen, 48 h (100 = growth as untreated, 0 = no growth, -100 = all killed)
Common to all, as to conditions: 10 µM

Consider 14 compounds from PubChem BioAssay (NCI).

Molecules are shown by their SMILES. “And” between values parts separate entries of the source, which are not always exact repeats. Equal entries are not always repeated. The panel holds about 83,000 compounds, 20% with a hit somewhere; the sample as a whole holds those more often.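 Values shown are percent growth following 48 h exposure of cells in 96-well plates to a single concentration of compound; below 10 was considered active.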 Unmarked numbers belong to inactive results. The source made the active and inactive calls.

Regarding `C=C(C)[C@@H]1CC[C@]2(C)[C@H](CC=C3[C@@H]4CC(C)(C)CC[C@]4(C(=O)N4CCOCC4)CC[C@]32C)[C@@]1(C)CCCN`, the growth is -88.1% (active) in the experiment with T-47D breast; -85.3% (active) in the experiment with BT-549 breast; -99.5% (active) in the experiment on MDA-MB-435 melanoma; -65.1% (active) in the experiment with SW-620 colon; -70.7% (active) with MCF7 breast; -54.2% (active) in the experiment on HCT-116 colon. Besides, the growth is -81.1% (active) in the experiment on HCC-2998 colon, -82.3% (active) with KM12 colon and -96% (active) in the experiment on MDA-MB-468 breast.
Regarding `O=C1CCC(N2Cc3cc(NC(=O)COc4ccccc4)ccc3C2=O)C(=O)N1` (stereo unspecified), the growth in the experiment on T-47D breast is 49.2%; in the experiment on BT-549 breast it was 4.38% (active); with MDA-MB-435 melanoma it was 88.1%; in the experiment with SW-620 colon, 55.2%; in the experiment on MCF7 breast it was 70.3%; in the experiment with HCT-116 colon, 103%. For the same compound, the growth with HCC-2998 colon was 83.5%; with KM12 colon, 74.5%; in the experiment on MDA-MB-468 breast it was -25.1% (active).
Consider `COc1cc(/C=C/C(=O)c2ccc(S(=O)(=O)NCCNc3nc(Nc4ccc(F)cc4)nc(N(C)C)n3)cc2)cc(OC)c1OC`, for which the growth was 26.2% in the experiment with T-47D breast; -9.95% (active) with BT-549 breast; -24.8% (active) in the experiment on MDA-MB-435 melanoma; 1.12% (active) with SW-620 colon; -76.1% (active) in the experiment with MCF7 breast; -69.6% (active) in the experiment with HCT-116 colon. Moreover, the growth with HCC-2998 colon was -99% (active); in the experiment on KM12 colon, -81.1% (active); with MDA-MB-468 breast, -50.5% (active).
As for `O=c1oc2ccccc2cc1-c1csc(N=Nc2c(O)[nH]c3ccc(Br)cc23)n1`, the growth with T-47D breast was 89.1%; with BT-549 breast, 62.9%; with MDA-MB-435 melanoma, 102%; with SW-620 colon, 104%; with MCF7 breast, 80.7%; in the experiment on HCT-116 colon, 64.1%. For the same compound, the growth in the experiment with HCC-2998 colon is 96.3%; in the experiment with KM12 colon, 99.9%; with MDA-MB-468 breast, 95.2% and 64.3%.
For the compound `O=C(CSc1nnc(-c2c[nH]c3ccccc23)n1-c1ccccc1)c1ccccc1`, the growth with T-47D breast was 83.5%; with BT-549 breast, 62.2%; in the experiment on MDA-MB-435 melanoma it was 87.2%; in the experiment on SW-620 colon, 76.1%; in the experiment with MCF7 breast, 36.2%; with HCT-116 colon, 38%. For the same compound, the growth was 83.1% with HCC-2998 colon, 69.5% with KM12 colon and 77.2% with MDA-MB-468 breast.
As for `CN1CCN(c2ccc(Nc3nc(NCCNC(=O)c4ccc(C(F)(F)F)cc4)c4sccc4n3)cc2)CC1`, the growth with T-47D breast was -6.48% (active); in the experiment on BT-549 breast, -13.9% (active); in the experiment with MDA-MB-435 melanoma it was -95.2% (active); in the experiment with SW-620 colon, 4.68% (active); in the experiment with MCF7 breast, -44.4% (active); with HCT-116 colon, 15.2%. For the same compound, the results for the growth in the experiment on HCC-2998 colon, with KM12 colon and with MDA-MB-468 breast were -22.5% (active), 31.4% and 5.65% (active), respectively.
In the case of `C/C(=C\CSc1ccccc1C(=O)O)CCCC(C)CCCC(C)CCCC(C)C` (stereo unspecified), the growth with T-47D breast is 37.3%; with BT-549 breast it was 80.6%; in the experiment with MDA-MB-435 melanoma, 71.8%; in the experiment on SW-620 colon, 55.1%; in the experiment on MCF7 breast, 50.4%; in the experiment with HCT-116 colon, 34.4%. The growth in the experiment with HCC-2998 colon was 18.3%; in the experiment on KM12 colon, 46.4%; in the experiment on MDA-MB-468 breast it was 60.3%.
As for `Cc1ccc(-c2ccc(SCC(=O)Nc3ccc(Cl)c(C(F)(F)F)c3)nn2)cc1`, the growth was 26.2% in the experiment with T-47D breast; 25.4% in the experiment on BT-549 breast; -18.8% (active) in the experiment on MDA-MB-435 melanoma; 24.2% with SW-620 colon; 15.9% in the experiment with MCF7 breast; 10.3% in the experiment on HCT-116 colon. For the same compound, the values for the growth in the experiment with HCC-2998 colon, with KM12 colon and in the experiment on MDA-MB-468 breast were 12.9%, 24.7% and -31% (active), respectively.
`COc1cc2c(c(OC)c1OC)C(=O)CC(c1cccc(NC(=O)c3cccc(N)c3)c1)O2` (stereo unspecified): the growth in the experiment on T-47D breast is 35.5%; with BT-549 breast, 63.8%; in the experiment on MDA-MB-435 melanoma, 77.4%; in the experiment on SW-620 colon, 94.1%; in the experiment on MCF7 breast, 57.8%; in the experiment with HCT-116 colon it was 65.4%. For the same compound, the growth in the experiment with HCC-2998 colon was 114%; with KM12 colon, 72.2%; with MDA-MB-468 breast, 65.6%.
On to `C/C(=N\N=C\c1ccc(N(C)C)cc1)c1ccc2c(c1)Nc1ccccc1S2`, for which the growth with T-47D breast was 44.6%; in the experiment with BT-549 breast it was 58.2%; with MDA-MB-435 melanoma it was 51.1%; with SW-620 colon, 35.3%; with MCF7 breast, 35.8%; with HCT-116 colon it was 31.4%. The results for the growth with HCC-2998 colon, in the experiment with KM12 colon and with MDA-MB-468 breast were 54.4%, 60.9% and 8.43% (active), respectively.
With `COc1cnc2c(c1)C(=O)c1c-2n(CCCNC(C)C)c(=O)c2cc(OC)c(OC)cc12`, the growth is 36.2% with T-47D breast; 56.4% in the experiment with BT-549 breast; 44% in the experiment on MDA-MB-435 melanoma; -24.9% (active) in the experiment with SW-620 colon; 11.8% in the experiment on MCF7 breast; 25.5% in the experiment with HCT-116 colon. In addition, the growth in the experiment on HCC-2998 colon is 48.9%; in the experiment with KM12 colon it was 29.5%; in the experiment with MDA-MB-468 breast, 8.82% (active).
Regarding `CCCCCCCCCCCCCCCCCCCC(=O)NCCc1c[nH]c2ccc(OC(=O)CCCC(=O)OCCOOCCOOCCOOCCOOCCOOCCOOCCOOCCOOCCOOCCOOCCOOCCOC)cc12`, the growth in the experiment on T-47D breast is 22.4%; with BT-549 breast it was -20.2% (active); with MDA-MB-435 melanoma, 82.7%; in the experiment on SW-620 colon, 83%; in the experiment with MCF7 breast, 24.3%; in the experiment with HCT-116 colon, 32.7%. Besides, the growth in the experiment on HCC-2998 colon was 87.8%; in the experiment with KM12 colon, 35.7%; in the experiment on MDA-MB-468 breast, 85.6%.
In the case of `O/N=C(\CSc1nnc(-c2c[nH]c3ccccc23)n1-c1ccccc1)c1ccc(Br)cc1`, the growth in the experiment with T-47D breast is 5.96% (active); with BT-549 breast it was -72.7% (active); with MDA-MB-435 melanoma, -100% (active); in the experiment on SW-620 colon, -86.3% (active); with MCF7 breast, -42.5% (active); with HCT-116 colon it was -36.3% (active). In addition, the growth in the experiment on HCC-2998 colon is -66.5% (active); in the experiment with KM12 colon, 2.11% (active); in the experiment on MDA-MB-468 breast, -94.5% (active).
For the compound `Cc1cc(C(F)(F)F)ccc1C(=O)Nc1sc2c(c1C#N)CCC(=O)C2`, the growth is -34% (active) with T-47D breast; -76.1% (active) with BT-549 breast; -48.1% (active) in the experiment with MDA-MB-435 melanoma; -34.4% (active) in the experiment with SW-620 colon; 2.31% (active) in the experiment with MCF7 breast; 5.39% (active) in the experiment with HCT-116 colon. The results for the growth with HCC-2998 colon, in the experiment on KM12 colon and with MDA-MB-468 breast were -10.6% (active), -8.98% (active) and -44.4% (active), respectively.
